Experiments:
[1] = molecular target: Pre-mRNA-processing-splicing factor 8 (UniProt Q6P2Q9); assay: cross-link between two proteins; cross-linking mass spectrometry
[2] = molecular target: Thioredoxin-like protein 4A (UniProt P83876); assay: as above
[3] = molecular target: U5 small nuclear ribonucleoprotein 40 kDa protein (UniProt Q96DI7); assay: as above
[4] = molecular target: U5 small nuclear ribonucleoprotein TSSC4 (UniProt Q9Y5U2); assay: cross-linking mass spectrometry
[5] = molecular target: CD2 antigen cytoplasmic tail-binding protein 2 (UniProt O95400); assay: cross-link between two proteins; cross-linking mass spectrometry
Sequence of CD2 antigen cytoplasmic tail-binding protein 2 (O95400 whole entry): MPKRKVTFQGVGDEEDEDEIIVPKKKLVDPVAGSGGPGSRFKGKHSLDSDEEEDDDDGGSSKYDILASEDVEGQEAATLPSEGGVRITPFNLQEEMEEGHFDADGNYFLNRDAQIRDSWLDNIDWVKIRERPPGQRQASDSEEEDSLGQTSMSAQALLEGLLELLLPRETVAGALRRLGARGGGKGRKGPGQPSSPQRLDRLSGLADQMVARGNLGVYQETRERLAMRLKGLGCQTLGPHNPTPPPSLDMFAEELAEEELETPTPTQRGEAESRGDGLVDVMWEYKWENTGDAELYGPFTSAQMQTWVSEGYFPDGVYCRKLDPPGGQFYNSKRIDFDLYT

Sequence of U5 small nuclear ribonucleoprotein 40 kDa protein (Q96DI7 whole entry): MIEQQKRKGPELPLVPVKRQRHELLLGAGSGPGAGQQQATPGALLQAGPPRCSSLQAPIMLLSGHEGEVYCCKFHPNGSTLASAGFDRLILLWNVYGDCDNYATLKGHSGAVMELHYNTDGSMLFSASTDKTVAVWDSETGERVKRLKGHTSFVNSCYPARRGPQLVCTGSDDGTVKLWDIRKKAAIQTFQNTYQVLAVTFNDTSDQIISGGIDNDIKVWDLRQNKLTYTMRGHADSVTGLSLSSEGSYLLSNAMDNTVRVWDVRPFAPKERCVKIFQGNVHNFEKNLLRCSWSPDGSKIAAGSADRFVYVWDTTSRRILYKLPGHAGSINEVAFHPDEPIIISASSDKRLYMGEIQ
Sequence of Thioredoxin-like protein 4A (P83876 whole entry): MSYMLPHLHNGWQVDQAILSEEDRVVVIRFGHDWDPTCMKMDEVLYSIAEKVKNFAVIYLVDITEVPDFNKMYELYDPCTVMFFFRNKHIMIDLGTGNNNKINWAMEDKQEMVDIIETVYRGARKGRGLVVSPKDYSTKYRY
Sequence of U5 small nuclear ribonucleoprotein TSSC4 (Q9Y5U2 whole entry): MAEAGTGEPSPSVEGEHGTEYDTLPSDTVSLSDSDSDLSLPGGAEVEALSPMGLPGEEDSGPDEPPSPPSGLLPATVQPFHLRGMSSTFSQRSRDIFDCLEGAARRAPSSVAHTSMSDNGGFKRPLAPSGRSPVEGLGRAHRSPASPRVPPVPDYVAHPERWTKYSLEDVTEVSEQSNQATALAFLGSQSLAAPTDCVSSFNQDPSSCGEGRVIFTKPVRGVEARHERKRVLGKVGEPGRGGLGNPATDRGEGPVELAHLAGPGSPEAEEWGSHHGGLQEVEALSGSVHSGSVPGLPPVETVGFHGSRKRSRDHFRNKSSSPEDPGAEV

Which results are given for “CD2 antigen cytoplasmic tail-binding protein 2, O95400”?
listed as a hit [1]: yes; listed as a hit [2]: yes; listed as a hit [3]: yes

How did the “listed as a hit” value [4] turn out when “U5 small nuclear ribonucleoprotein 200 kDa helicase, O75643” was run?
Its value is “yes”.

With Pre-mRNA-processing factor 6, O94906 as the substance, how does the “listed as a hit” value [5] read?
Its value is “yes”.

What about the “listed as a hit” value [3] of the same substance?
The value was “yes”.

— article PMC11102862
